Measured values as given in ChEMBL document CHEMBL3988442, “University of Dundee, Small-Polar-MMV Screening Library” (2021).
Among all 48,000 compounds or so, about 13,000 (27%) showed an effect of 50% or more. This is one part of the list.

Test system: Wolbachia pipientis
Test: Anti-Wolbachia Cell-Based Screen
Format: functional
Design: scale not given: in the data most compounds retested in dose-response had high values
Conditions: 5 µM

Structure (SMILES) | Percent Effect [%]
CCC(C)(CC(=O)OC)NC(=O)c1ccc(C(C)=O)cc1 (configuration not stated) | 5.798
Cc1ccc(CN2CC[C@H]3CO[C@H](CN4CCN(C)CC4)[C@H]3C2)o1.O=C(O)C(F)(F)F.O=C(O)C(F)(F)F.O=C(O)C(F)(F)F | -46.51
Cc1ccc(-c2nc(C3CCN(C(=O)c4ccn(C)n4)CC3)no2)cn1 | 126.5
Cc1cnn(CCNC(C)C(=O)NCCc2cccs2)c1 (configuration not stated) | 5.747
CNC(=O)[C@@H](c1ccccc1OC)N1CCC[C@H]1C(=O)NC(C)(C)C.Cl | 1.665
O=C(c1ccccn1)N1C[C@@H]2CC[C@H](C1)N(C(=O)CCN1CCCC1)C2 | -10.03
CCN(CC)c1ccc(C(=O)N(C)Cc2c(C)noc2C)cn1 | 3.136
Cc1cccc(-n2nc(CC(C)C)nc2CCC(=O)N(C)C)c1 | 1.155
COc1ccc(C(C)NC(=O)Nc2nnc(C)s2)c(OC)c1 (configuration not stated) | 5.487
COCC(=O)N1CCC(Nc2ccnc3ccc(Cl)cc23)CC1 | -6.533
Cc1nn(C)cc1CN1C[C@@H]2CC[C@H](C1)N(Cc1c(C)noc1C)C2=O | -0.3171
COc1ccc(CN2CCCC2Cn2nc(C)nc2C)cc1F (configuration not stated) | -0.5946
CC(C)COC1CC2(CCN(Cc3nccn3C)CC2)C1.O=C(O)C(F)(F)F | -0.08907
O=C(O)C(F)(F)F.O=C1CC(c2ccncc2)C2(CCN(C(=O)c3cccs3)CC2)N1 (configuration not stated) | 1.39
Cc1nc2ccnn2c(C)c1CCC(=O)N1CCC(C(N)=O)CC1 | 1.242
Cc1cccc(-n2cnc(Cl)c2CO)c1 | 116.1
COc1ccc(CN2CCCC(n3cccn3)C2)c(Cl)c1OC (configuration not stated) | 1.14
COc1cc(Cl)c(C)cc1NC(=O)CNc1ccn(CC(N)=O)n1 | -71.24
CC(NS(=O)(=O)N(C)C(C)C)C(=O)N(C)C (configuration not stated) | -8.822
c1ccn(Cc2nnc3n2CCCN(c2cnccn2)C3)c1 | 100.7
COCC(=O)N1CCC2(C1)c1ccccc1S(=O)(=O)N2CC1CC1 (configuration not stated) | 95.12
Oc1cc(CN2CCC(O)(Cn3ccnc3)CC2)nc2ccc(F)cc12 | -18
CC(C)NS(=O)(=O)c1cc(C(=O)O)cc(-n2cc3c(n2)CCC3)c1 | -3.943
CCC(Nc1ncccn1)c1ccc(OC)cc1 (configuration not stated) | 2.346

Structure (SMILES) | Percent Effect [%]
CCCNC(=O)CN1CCN(c2nc(CC)ns2)CC1 | -2.637
Cc1cnn(CC2CCCN2C(=O)c2ccc(Cl)cc2F)c1 (configuration not stated) | 130.9
CC(=O)N1CCc2nc3sc(C(N)=O)c(N)c3c(C(F)(F)F)c2C1 | 0.4865
COc1cc(C(C)=O)ccc1SCC(=O)Nc1cc(C)n[nH]1 | 8.192
COCc1nc(NC(C)c2c(C)n[nH]c2C)c2cnn(C)c2n1 (configuration not stated) | 8.424
CC(C)N(C)S(=O)(=O)N(C)Cc1cnn(C)c1 | -10.04
COCc1nnc2n1CCN(Cc1ccoc1)C2.O=C(O)C(F)(F)F | -3.646
Cc1cc(Br)oc1C(=O)N1CCC(N(C)C)CC1 | -50.6
O=C(NCCC(=O)N1CCCc2ccccc21)c1ccc(F)cc1F | 138.5
O=C(CCc1c[nH]cn1)N1CC[C@@H](c2ccc3ccccc3c2)[C@H](O)C1 | -1.023
O=C(CCOc1ccccc1)NS(=O)(=O)Cc1ccccc1 | -5.15
O=C(NCCN1CCOCC1)N(Cc1ccoc1)C1CCCCC1 | 0.09271
CC(C)COCc1cncc2c1CCN(Cc1cnn(C)c1)C2.O=C(O)C(F)(F)F.O=C(O)C(F)(F)F | -4.372
COc1ccc(Nc2ccc(C#N)cn2)cc1N1CCCC1=O | -10.87
CN1C(=O)C(c2ccccc2)CC12CCN(CCOCCO)CC2 (configuration not stated) | 13.34
Cc1cc(C)n(-c2ccc(N3CCC4(CC3)OCCO4)nc2)n1 | 6.34
CC(C)(C)OC(=O)N1CCC(NC2CCS(=O)(=O)C2)CC1 (configuration not stated) | -18.26
O=C(CC1CCc2ccccc21)NCCSc1ccccn1 (configuration not stated) | -6.128
CC(=O)N1CCC(C)(c2cc[nH]n2)CC1 | 158.8
N#CCCN(CC1CCCO1)C(=O)c1ccc(C#N)cc1 (configuration not stated) | 122.3
C1CCC(CN2Cc3nnn(CC4CC4)c3C(COCC3CC3)C2)C1.O=C(O)C(F)(F)F (configuration not stated) | 107.6
CN1CCCc2sc(C(=O)NCc3cccnc3)nc21 | -7.154
CNC(=O)NCC1CCC2(CCN(C(=O)c3ccccn3)CC2)CO1.O=C(O)C(F)(F)F (configuration not stated) | 105.2
CC1CN(C)c2ccccc2CN1C(=O)CSc1ccncc1 (configuration not stated) | -15.08

Structure (SMILES) | Percent Effect [%]
Cc1cc(CNC(=O)N2CCc3ccccc32)on1 | 8.57
Cn1ccnc1CN1CCN(CC2CC2)[C@@H]2CS(=O)(=O)C[C@@H]21 | 106.1
Cc1cc(C)n(C2CCCN(C(=O)c3ccc(N(C)C)nc3)C2)n1 (configuration not stated) | 99.92
Cc1cnc(CN(C)C2CCN(Cc3ccccc3C#N)C2)o1 (configuration not stated) | 18.72
CN(c1ccncn1)C1CC2(CCN(C(=O)c3cccn3C)C2)C1 (configuration not stated) | 100.1
Cc1ccoc1C(=O)N1CC(C(=O)N2CCOCC2)C2(CCOCC2)C1 (configuration not stated) | -39.43
c1ccc(-c2nnc(CNCC3CCCN3c3cccnn3)o2)cc1 (configuration not stated) | -18.66
CCc1nc(C2CCCN2C(=O)c2ccoc2C)no1 (configuration not stated) | -2.017
Cc1nc(N2CCN(C)CC2)ncc1C(=O)N1CC(C)(C)C(C)(O)C1 (configuration not stated) | -4.468
CNc1cncc(C2CCCN2C(=O)c2ccc3nc(C)[nH]c3c2)n1 (configuration not stated) | 94.32
O=C(CCc1ccc(F)cc1)NCc1ccnc(NC2CC2)c1 | -8.812
COc1ccc(NC(C)C(=O)NCCc2cccs2)cc1F (configuration not stated) | -5.142
CCN(Cc1ccc2c(c1)OCCO2)C(=O)NCc1nc(C)cs1 | -0.008456
CCn1nc(C)cc1C(=O)N1C[C@@H](CN(C)C)[C@@H](CO)C1 | 107.3
O=C(NC[C@]12COC[C@H]1CN(CC1CCOCC1)C2)c1ccco1.O=C(O)C(F)(F)F | 6.419
CN(Cc1ccc(-n2cccn2)cc1)CC1CCCN1c1cccnn1 (configuration not stated) | 115.9
Cc1nc(C)n(CC2CCCCN2CCCO)n1 (configuration not stated) | 0.7848
CC1(C)COCCN1C(=O)CCc1nc(-c2ccccn2)no1 | -0.8567
Cc1cncnc1C1CCN(CC2CC2)CC1 | 99.03
Fc1ccc2c(c1)CCC2NCc1ccc(N2CCOCC2)cc1 (configuration not stated) | -1.344
Cc1ccc(-c2nc(CN3CCn4c(nnc4C4CC4)C3)cs2)o1 | 3.918
O=C(NCC1(O)COCCN(Cc2cccc(O)c2)C1)c1cscn1 (configuration not stated) | 117.5
CC(C)(N)C(=O)N1CCCC(c2cncc(Oc3cccnc3)n2)C1 (configuration not stated) | 102.7
CC(=O)N(Cc1ncc(C)o1)C1CCN(Cc2ccccc2C#N)C1 (configuration not stated) | 110
